{"source": "PubChem BioAssay AID488984", "about": "(The Scripps Research Institute Molecular Screening Center, 2010)", "note": "Values without a mark were called inactive. Activity calls are given as the source filed them. No stated cut-off is given here; in the data, active means inhibition above about 55%; inactive means the rest.", "data": [{"tested_on": "SARS coronavirus 3C-like protease (3CLpro, nsp5)", "test": "blockers of SARS 3CLpro activity – biochemical, fluorescence, set 2, late-stage follow-up (AID 488984)", "settings": "recombinant 3CLpro, fluorogenic peptide cleavage; at 100 µM; hits give high values", "values": [{"smiles": "CC(C)(C)NC(=O)C(c1cccnc1)N(C(=O)c1n[nH]c2ccccc12)c1ccc(C(C)(C)C)cc1", "note": "(centres undefined)", "inhibition": "20.6%"}, {"smiles": "CC(=O)Nc1ccc(N(C(=O)Cn2nnc3ccccc32)C(C(=O)NC(C)(C)C)c2ccsc2)cc1", "note": "(centres undefined)", "inhibition": "94.8% (active)"}, {"smiles": "CC(C)(C)NC(=O)C(c1ccsc1)N(C(=O)Cc1cccc2ccccc12)c1ccc(OCF)cc1", "note": "(centres undefined)", "inhibition": "18.2%"}, {"smiles": "CC(C)c1ccc(N(C(=O)Cc2c[nH]c3ccccc23)C(C(=O)NC(C)(C)C)c2cccnc2)cc1", "note": "(centres undefined)", "inhibition": "3.78%"}, {"smiles": "CC(C)(C)NC(=O)C(c1ccsc1)N(C(=O)c1ccc(C(F)(F)F)nc1)c1ccc(OCF)cc1", "note": "(centres undefined)", "inhibition": "21.3%"}, {"smiles": "CC(C)(C)NC(=O)C(c1ccsc1)N(C(=O)Cn1nnc2ccccc21)c1ccc(C(C)(C)C)cc1", "note": "(centres undefined)", "inhibition": "2.8%"}, {"smiles": "CC(C)(C)NC(=O)C(c1ccsc1)N(C(=O)Cn1nnc2ccccc21)c1ccc(N)cc1", "note": "(centres undefined)", "inhibition": "74.8% (active)"}, {"smiles": "CC(C)(C)NC(=O)C(c1cccnc1)N(C(=O)c1ccco1)c1ccc(C(C)(C)C)cc1", "note": "(centres undefined)", "inhibition": "102% (active)"}, {"smiles": "CC(C)(C)NC(=O)C(c1ccsc1)N(C(=O)Cc1c[nH]c2ccccc12)c1ccc(F)cc1", "note": "(centres undefined)", "inhibition": "17.7%"}, {"smiles": "CC(C)(C)NC(=O)C(c1ccsc1)N(C(=O)Cc1cccnc1)C1CC1", "note": "(centres undefined)", "inhibition": "25.9%"}, {"smiles": "CC(C)(C)NC(=O)C(c1cccnc1)N(C(=O)c1ccco1)C1CC1", "note": "(centres undefined)", "inhibition": "-1.64%"}, {"smiles": "CC(C)(C)NC(=O)C(c1ccsc1)N(C(=O)c1n[nH]c2ccccc12)C1CC1", "note": "(centres undefined)", "inhibition": "13%"}, {"smiles": "CC(=O)Nc1ccc(N(C(=O)Cn2cnc3ccccc32)C(C(=O)NC(C)(C)C)c2ccsc2)cc1", "note": "(centres undefined)", "inhibition": "2.63%"}, {"smiles": "CC(C)(C)NC(=O)C(c1ccsc1)N(C(=O)c1ccc(C(F)(F)F)nc1)c1ccc(C(C)(C)C)cc1", "note": "(centres undefined)", "inhibition": "19.7%"}, {"smiles": "CC(C)(C)NC(=O)C(c1cccnc1)N(C(=O)c1ccc(C#N)cc1)c1ccc(C(C)(C)C)cc1", "note": "(centres undefined)", "inhibition": "-0.02%"}, {"smiles": "Cc1nccn1CC(=O)N(c1ccc(NS(C)(=O)=O)cc1)C(C(=O)NC(C)(C)C)c1ccsc1", "note": "(centres undefined)", "inhibition": "0.44%"}, {"smiles": "CC(C)(C)NC(=O)C(c1ccsc1)N(C(=O)c1cccc2c1CCCC2)c1ccc(OCF)cc1", "note": "(centres undefined)", "inhibition": "12.6%"}, {"smiles": "CC(C)(C)NC(=O)C(c1cccnc1)N(C(=O)Cc1cccc2ccccc12)c1ccc(OCF)cc1", "note": "(centres undefined)", "inhibition": "3.12%"}, {"smiles": "CC(C)(C)NC(=O)C(c1ccsc1)N(C(=O)Cc1cccc2ccccc12)c1ccc(C(C)(C)C)cc1", "note": "(centres undefined)", "inhibition": "22.3%"}, {"smiles": "CC(C)(C)NC(=O)C(c1ccsc1)N(C(=O)Cc1cccnc1)c1ccc(F)cc1", "note": "(centres undefined)", "inhibition": "19%"}, {"smiles": "CC(C)(C)NC(=O)C(c1cccnc1)N(C(=O)Cc1cccc2ccccc12)C1CC1", "note": "(centres undefined)", "inhibition": "2.44%"}, {"smiles": "CC(C)(C)NC(=O)C(c1cccnc1)N(C(=O)c1ccc(C#N)cc1)c1ccc(F)cc1", "note": "(centres undefined)", "inhibition": "-13.5%"}, {"smiles": "CC(C)(C)NC(=O)C(c1ccsc1)N(C(=O)Cc1cccnc1)c1ccc(C(C)(C)C)cc1", "note": "(centres undefined)", "inhibition": "37.4%"}, {"smiles": "CC(C)C(=O)Nc1ccc(N(C(=O)Cn2nnc3ccccc32)C(C(=O)NC(C)(C)C)c2ccsc2)cc1", "note": "(centres undefined)", "inhibition": "96.7% (active)"}, {"smiles": "CC(C)c1ccc(N(C(=O)c2ccc(C#N)cc2)C(C(=O)NC(C)(C)C)c2cccnc2)cc1", "note": "(centres undefined)", "inhibition": "-3.85%"}, {"smiles": "CC(C)(C)NC(=O)C(c1ccsc1)N(C(=O)c1ccc(C(F)(F)F)nc1)c1ccc(F)cc1", "note": "(centres undefined)", "inhibition": "9.21%"}, {"smiles": "CCC(=O)Nc1ccc(N(C(=O)Cn2nnc3ccccc32)C(C(=O)NC(C)(C)C)c2ccsc2)cc1", "note": "(centres undefined)", "inhibition": "94.2% (active)"}, {"smiles": "CC(C)(C)NC(=O)C(c1ccsc1)N(C(=O)c1ccco1)c1ccc(OC(F)F)cc1", "note": "(centres undefined)", "inhibition": "25.9%"}, {"smiles": "CC(C)c1ccc(N(C(=O)c2cccc3c2CCCC3)C(C(=O)NC(C)(C)C)c2cccnc2)cc1", "note": "(centres undefined)", "inhibition": "-5.03%"}, {"smiles": "CC(C)(C)NC(=O)C(c1ccsc1)N(C(=O)Cn1cnc2ccccc21)c1ccc(NS(C)(=O)=O)cc1", "note": "(centres undefined)", "inhibition": "38%"}, {"smiles": "CC(C)(C)NC(=O)C(c1ccsc1)N(C(=O)c1n[nH]c2ccccc12)c1ccc(OC(F)F)cc1", "note": "(centres undefined)", "inhibition": "14.3%"}, {"smiles": "CC(C)(C)NC(=O)C(c1cccnc1)N(C(=O)Cc1cccnc1)c1ccc(F)cc1", "note": "(centres undefined)", "inhibition": "5.7%"}, {"smiles": "CC(C)(C)NC(=O)C(c1ccsc1)N(C(=O)c1ccc(C#N)cc1)c1ccc(F)cc1", "note": "(centres undefined)", "inhibition": "17.4%"}, {"smiles": "Cc1nc2ccccc2n1CC(=O)N(c1ccc(NC(=O)C(C)C)cc1)C(C(=O)NC(C)(C)C)c1ccsc1", "note": "(centres undefined)", "inhibition": "0.26%"}]}]}
